IL1B secr inh: inflammasome signaling inhibition, IL-1 beta readout. THP-1 LPS/ATP IL-1B secretion, AlphaLISA, 16 h; hits give low values. activity change, % at 57.5 µM. hit rate 4.7% among 360,000; in the data active means activity change below about -50%; inconclusive means mostly about -30% to -49%; further: on the % scale 0 is the no-effect control and ±100 the full control effect
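Secreted IL-1B measured by AlphaLISA bead assay after 16 h compound exposure of THP-1 cells; compounds (final up to 57.5 uM) added 1 h before LPS (250 ng/mL) and ATP (1.25 mM) stimulation; lower signal means less secretion.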
KB-V1 cytotox: kills drug-selected multidrug resistant KB-V1 cells | hit rate 3.4% among 400,000 | KB-V1 MDR cells viability, CellTiter-Glo, 72 h | Potency, µM (doses to about 46.1 µM), actives largely listed as cytotoxic; further: potency means the concentration at half of the fitted maximal effect; on the % scale 0 is the no-effect control and ±100 the full control effect; nearly all actives have a fitted effect of over 60% in size
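qHTS viability screen in drug-selected KB-V1 MDR cells: 72 h compound treatment at 37 degrees C, ATP luminescence end point.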
SW480 rereplic: inducers of DNA re-replication in SW480 colon cancer cells | SW480 DNA re-replication, Hoechst DNA content imaging, 48 h | Potency, µM (titrated, usually from 46.1 µM), for inactives: top-dose re-replication activation, hits mostly activators | hit rate 1.8% among 340,000 | AID 624297; further: potency means the concentration at half of the fitted maximal effect; % of control where 0% means no effect; nearly all actives have a fitted effect of over 55% in size
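Compounds, transferred as 23 nL by pin tool, were incubated with cells for 48 hr; DNA content per nucleus was then quantified by Hoechst staining and fluorescence plate imaging.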
MCF10A rereplic: DNA re-replication induction in MCF 10a cells; MCF 10A DNA re-replication, Hoechst nuclear intensity, 48 h; Potency, µM (top dose mostly 46.1 µM), for the others: at the top dose activity, positive = re-replication, actives largely listed as activators; hit rate 2.9% among 350,000; AID 624296; further: potency means the concentration at half of the fitted maximal effect; % of control where 0% means no effect; nearly all actives have a fitted effect of over 50% in size
KB-3-1 cytotox: kills parental KB-3-1 adenocarcinoma cells. KB-3-1 viability, CellTiter-Glo ATP luminescence, 72 h. Potency, µM (doses to about 46.1 µM), actives largely listed as cytotoxic. hit rate 1.4% among 400,000; further: potency means the concentration at half of the fitted maximal effect; on the % scale 0 is the no-effect control and ±100 the full control effect; nearly all actives have a fitted effect of over 60% in size
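KB-3-1 cells, DMEM (no phenol red) + 10% FBS; compound by pin transfer, 72 h, 37 °C. Readout: CellTiter-Glo luminescence after 10 min. Data normalized, curve-fitted.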
* hit, by the source's call; ! = not confirmed by another sample; [ ] = remark or other dose. Shown are actives, neighbours in structure and some others; about 9.9% of the full set was active somewhere. Unless noted, the call rests on the fitted dose curve; in most records, active means well fitted curve in the direction sought with a large enough effect; inconclusive means small, poorly fitted or top-dose-only effect, or another doubt; inactive means no such curve, though single readings can be large; an effect the other way counts as inactive or inconclusive.

`COC1(OC)C(/C=C/c2ccc(C)cc2)C(C#N)(C#N)C1(OC)OC` (centres undefined) gave IL1B secr inh -120.0*, KB-V1 cytotox inactive, SW480 rereplic inconclusive, MCF10A rereplic 18.4µM* and KB-3-1 cytotox inconclusive.
`CC(C)Cc1nnc(NC(=O)CCS(=O)(=O)c2ccc(Cl)cc2)s1` gave IL1B secr inh 12.9, KB-V1 cytotox inactive, SW480 rereplic inconclusive, MCF10A rereplic inconclusive and KB-3-1 cytotox inactive.
Cc1ccc(CN2CCc3nc(N4CCN(c5ccccc5F)CC4)ncc3C2)s1 was read as KB-V1 cytotox inactive and KB-3-1 cytotox inactive.
O=C(OCC(=O)N1CCCc2ccccc21)c1cc(Br)ccc1O was read as IL1B secr inh 11.6, KB-V1 cytotox inactive, SW480 rereplic 3.5%, MCF10A rereplic -0.6% and KB-3-1 cytotox inactive.
COC(=O)c1ccc(N2CCN(C(=O)c3ccccc3)CC2)c(NC(C)=O)c1 was read as IL1B secr inh -107.0*, KB-V1 cytotox inactive, SW480 rereplic -9.4%, MCF10A rereplic -15.9% and KB-3-1 cytotox inactive.
`Cc1cccc(C(=O)Nc2cc3nn(-c4ccc(C(C)C)cc4)nc3cc2C)c1` gave KB-V1 cytotox inactive and KB-3-1 cytotox inactive.
COCc1cc(C)nc(SCC(=O)Nc2ccccc2N2CCOCC2)c1C#N was read as IL1B secr inh 10.7, KB-V1 cytotox inactive, SW480 rereplic inconclusive, MCF10A rereplic 20.6µM* and KB-3-1 cytotox inactive.
`Nc1c(Cl)cc(N=Nc2ccccc2)cc1Cl` gave IL1B secr inh -5.7, KB-V1 cytotox inactive, SW480 rereplic 21.5%, MCF10A rereplic 23.1µM* and KB-3-1 cytotox inactive.
Screening COc1ccc(C(=O)NC2(C(F)(F)F)NC(=O)N(CCCc3ccccc3)C2=O)cc1OC (centres undefined) returned IL1B secr inh -67.8*, KB-V1 cytotox inactive, SW480 rereplic -1.8%, MCF10A rereplic 1.5% and KB-3-1 cytotox inactive.
C#CCOCCOCCOCCNc1nc(N2CCN(C(=O)CCCCCCCCCCNC(=O)[C@H](CCCCN)n3cc(C[C@@H](C)CC)nn3)CC2)nc(N2CCN(C(=O)CCCCCCCCCCNC(=O)[C@H](CCCCN)n3cc(C[C@@H](C)CC)nn3)CC2)n1 was read as IL1B secr inh -65.8*, KB-V1 cytotox inconclusive, SW480 rereplic -7.6%[9.22 µM], MCF10A rereplic 18.4µM* and KB-3-1 cytotox inconclusive.
`CC(OC(=O)CNC(=O)COc1ccccc1)C(=O)N(C)Cc1ccccc1` (centres undefined) gave IL1B secr inh 6.7, KB-V1 cytotox inactive, SW480 rereplic -0.2%, MCF10A rereplic -2.0% and KB-3-1 cytotox inactive.
`CCc1c(C)sc(NC(=O)C2CC2c2ccccc2)c1C(N)=O` (centres undefined) gave IL1B secr inh 0.0, KB-V1 cytotox 6.51µM*, SW480 rereplic 16.5%, MCF10A rereplic inconclusive and KB-3-1 cytotox inactive.
For COc1cc(C(=O)OCC(C)=O)ccc1OCc1c(C)noc1C the results were IL1B secr inh 56.4, KB-V1 cytotox inconclusive, SW480 rereplic 16.4µM*, MCF10A rereplic 20.6µM* and KB-3-1 cytotox 14.6µM*.
Screening O=C(/C=C/c1ccc2c(c1)OCO2)Nc1cccc([S+](=O)([O-])Nc2ccccc2F)c1 returned KB-V1 cytotox inactive and KB-3-1 cytotox inactive.
For COc1ccc(O)c(/C=N/NC(=S)NCCc2ccccc2)c1 the results were IL1B secr inh -97.4*, KB-V1 cytotox inconclusive, SW480 rereplic 26.1%, MCF10A rereplic inconclusive and KB-3-1 cytotox inconclusive.
For COc1cc(C(=O)N2CCN(c3ccccc3Cl)CC2)ccc1OCC(=O)N1CCOCC1 the results were IL1B secr inh -4.8, KB-V1 cytotox inactive, SW480 rereplic -14.6%, MCF10A rereplic -5.9% and KB-3-1 cytotox inactive.
`Cc1ccc(-c2nnc(N3CCCCC3)c3ccccc23)cc1` gave IL1B secr inh -55.7*, KB-V1 cytotox inactive, SW480 rereplic 0.4%, MCF10A rereplic 3.9% and KB-3-1 cytotox inactive.
Screening O=C(/C=C/c1ccc(OC(F)F)cc1)Nc1cccc(S(=O)(=O)N2CCOCC2)c1 returned IL1B secr inh -65.4*, KB-V1 cytotox inconclusive, SW480 rereplic -2.8%, MCF10A rereplic inconclusive and KB-3-1 cytotox inconclusive.
`COc1ccc(-n2nnc3c(SCC(=O)NCC4CCCO4)ncnc32)cc1` (centres undefined) gave IL1B secr inh -98.3*, KB-V1 cytotox inactive, SW480 rereplic 11.7%, MCF10A rereplic inconclusive and KB-3-1 cytotox inactive.
`O=C(Nc1ccc(N2CCOCC2)cc1)c1csc([C@@H]2O[C@H](CO)[C@H](O)[C@H](O)[C@H]2O)n1` gave IL1B secr inh -9.4, KB-V1 cytotox inactive and KB-3-1 cytotox inactive.
Screening Cn1nnnc1SCCCNCc1cc(Cl)ccc1OCc1ccccc1F returned KB-V1 cytotox inactive and KB-3-1 cytotox inactive.
For CCOc1ncccc1C(=O)NCCc1ccc(Cl)cc1 the results were IL1B secr inh -13.5, KB-V1 cytotox inactive, SW480 rereplic -2.3%, MCF10A rereplic 0.8% and KB-3-1 cytotox inactive.
For COc1ccc(/C=C2\CN(Cc3ccccc3)C/C(=C\c3ccc(OC)c(O)c3)C2=O)cc1O the results were IL1B secr inh -99.5*, KB-V1 cytotox inactive, SW480 rereplic 3.66µM*, MCF10A rereplic inconclusive and KB-3-1 cytotox 5.17µM*.
For COc1ccccc1NC(=O)CCS(=O)(=O)c1ccc2nc(C)sc2c1 the results were KB-V1 cytotox inactive and KB-3-1 cytotox inactive.
Screening O=C1NC[C@H](CCCCN2CCN(CC3CCCCC3)C(=O)C2=O)N(CC2CCCCC2)C1=O returned IL1B secr inh -2.9, KB-V1 cytotox inactive and KB-3-1 cytotox inactive.
Screening O=C(c1cccc(Cl)c1)N1CCN(Cc2ccc3c(c2)OCO3)CC1 returned IL1B secr inh -9.2, KB-V1 cytotox inactive, SW480 rereplic -3.7%, MCF10A rereplic -5.3% and KB-3-1 cytotox inactive.
O=S(=O)(Nc1ccccc1)C1CCCCC1 was read as IL1B secr inh 5.5, KB-V1 cytotox inactive, SW480 rereplic -6.9%, MCF10A rereplic -3.7% and KB-3-1 cytotox inactive.
For CCCCCCCC/C=C\CCCCCCCC(=O)O the results were IL1B secr inh 30.1, KB-V1 cytotox inactive, SW480 rereplic 3.2%, MCF10A rereplic 29.9µM*! and KB-3-1 cytotox inactive.
For COc1ccc(CNC(=O)c2csc(Cc3ccc(OC)cc3)n2)cc1 the results were IL1B secr inh -20.1, KB-V1 cytotox inactive, SW480 rereplic inconclusive, MCF10A rereplic 2.4% and KB-3-1 cytotox inconclusive.
Screening O=C(C1=C[C@H](C2CCCCC2)C[C@H](OCc2ccc(CO)cc2)O1)N1CCN(Cc2ccccc2)CC1 returned IL1B secr inh 0.0, KB-V1 cytotox inactive, SW480 rereplic 1.6%, MCF10A rereplic 34.6% and KB-3-1 cytotox inconclusive.

Assay outcomes (PubChem BioAssay)
